# According to PubChem BioAssay AID862 (The Scripps Research Institute Molecular Screening Center, 2007):
# Screen size: about 190,000 compounds; about 1,700 (0.89%) were called active. This is one part of a sample in which actives are shown more often than they occur.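 Rule for the calls: active = inhibition above the mean inhibition across all screened compounds plus 3 SD (cut at about 44% in these data); inactive = the rest.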
# Assay: IL-6 driven STAT3 reporter inhibitors, primary screen, U3A cells, luciferase, luminescence, MLSCN library (AID 862);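 note: 0% = DMSO only wells and 100% = 100 µM nifuroxazide control wells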
# Details: IL-6 STAT3-luciferase reporter, at 5.5 µM, hits give high values, host cell line lacks STAT1
row,Structure (SMILES),inhibition
1,c1ccc(Nc2nc(N3CCOCC3)c3ccccc3n2)cc1,22% (inactive)
2,COc1cccc(CNC(=O)CCC2CCCN(Cc3ccc(OC(F)F)cc3)C2)c1 (configuration not stated),13.3% (inactive)
3,Cc1ccc(CC2CC(=O)N(c3nc(C)cc(C)n3)C2=O)cc1 (configuration not stated),-0.9% (inactive)
4,COC(=O)CCNC(=O)c1ccc2[nH]c(C)c(C)c2c1,11% (inactive)
5,CCOc1ccc(OCc2cccc(C(=O)N(CC)CC)c2)cc1,70.7% (active)
6,Cn1cc([N+](=O)[O-])c(C(=O)Nc2cnn(Cc3ccc(F)cc3)c2)n1,36.8% (inactive)
7,COc1ccccc1CNC(=O)CCn1c(=O)sc2ccccc21,-0.6% (inactive)
8,O=C(NCC1COc2ccccc2O1)C1(c2ccccc2)CCCC1 (configuration not stated),9.6% (inactive)
9,CCc1ccc2oc(-c3ccc(N)cc3)nc2c1,79.6% (active)
10,O=C(O)c1ccccc1-c1ccccc1C(=O)NCc1cccnc1,-4.3% (inactive)
11,c1ccc2[nH]c(-c3nc4ccccc4[nH]3)nc2c1,44.2% (active)
12,Cc1ccc(-n2ncc3c(=O)[nH]cnc32)c(C)c1,10.7% (inactive)
13,O=C(NC1(C(F)(F)F)NC(=O)N(C2CCCCC2)C1=O)c1ccco1 (configuration not stated),12.1% (inactive)
14,COC(=O)c1nc2ccccc2s1,-7.8% (inactive)
15,O=C(Nc1nc(-c2ccncc2)cs1)C1COc2ccccc2O1 (configuration not stated),22.6% (inactive)
16,CCN(CC)c1ccc(/C=N/Nc2nc(C)cc(=O)[nH]2)cc1,46.4% (active)
17,Brc1ccc2nc(N3CCCC3)sc2c1,30.3% (inactive)
18,Cc1ccc(NC(=O)C(=O)NCC2CCN(C(=O)c3cccc([N+](=O)[O-])c3)CC2)cc1,6.1% (inactive)
19,Cc1cc(C(=O)Cn2cnc3cc([N+](=O)[O-])ccc3c2=O)c(C)n1CC1CCCO1 (configuration not stated),8.2% (inactive)
20,CCCCOc1ccc(-c2nnc(-c3ccco3)o2)cc1,51.7% (active)
21,COc1ccccc1C1SCCN1C(=O)c1ccc([N+](=O)[O-])cc1 (configuration not stated),-1.1% (inactive)
22,COCC(C)NC(=O)CSc1nc2nn(-c3ccccc3)c(=O)c-2c2n1CCCCC2 (configuration not stated),2.7% (inactive)
23,COc1cc(NC(=O)CN(C)S(=O)(=O)c2ccc3nc(C)sc3c2)cc(OC)c1,0.9% (inactive)
24,O=C(/C=C\NCC(=O)c1ccccc1)c1ccccc1,22.1% (inactive)
25,CC(=O)N1CCc2cc(Br)cc(S(=O)(=O)CCC(=O)Nc3c(C)n(C)n(-c4ccccc4)c3=O)c21,-1.8% (inactive)
26,Cc1nn(CC#N)c(=O)n1N(C)c1ncc(C(F)(F)F)cc1Cl,6.6% (inactive)
27,Cc1ccc(N/C=C/C(=O)c2ccccc2)cc1C,52.2% (active)
